Experimental data as given in PubChem BioAssay (EPA / NIEHS).
Several values for one entry are separate records, joined by “and”; a condition that tells them apart may be missing. Identical values can stand only once. Inconclusive results are not listed. Some structures have more than one record in an assay (separate samples or runs), and their calls can disagree. Activity calls are given as the source filed them. Rule for the calls, unless noted: active = hit-call score of the fitted dose curve at least 0.9, where 1 is the maximum; inconclusive = response in the unintended direction; inactive = score below 0.9.

Legend:
[1] = read-out: UDP glucuronosyltransferase (UGT1A1), UGT1A1 (gene 54658); experiment: LTEA_HepaRG_UGT1A1: Life Technologies and Expression Analysis (LTEA) Assay for UDP glucuronosyltransferase (UGT1A1) using HepaRG (AID 2283538; active = hit-call score of the fitted dose curve at least 0.9, where 1 is the maximum; inactive = score below 0.9); conditions: mRNA level, 48 h; actives raise or lower the signal
Procedure, shortened: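 UGT1A1 transcript level, measured by qRT-PCR with three housekeeping genes for normalization, after 48 h treatment of human HepaRG cells (0.5% DMSO, duplicates, up to 100 uM, half-log steps, 8 points). Curves fit both directions against DMSO baseline.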

[2] = read-out: UDP glucuronosyltransferase (UGT1A6), UGT1A6 (gene 54578); experiment: LTEA_HepaRG_UGT1A6: Life Technologies and Expression Analysis (LTEA) Assay for UDP glucuronosyltransferase (UGT1A6) using HepaRG (AID 2283539; active = hit-call score of the fitted dose curve at least 0.9, where 1 is the maximum; inactive = score below 0.9); conditions: mRNA level, 48 h; actives raise or lower the signal
Procedure, shortened: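 Human HepaRG cells were dosed for 48 h in serum-free induction medium with 0.5% DMSO vehicle, eight-point half-log series from 100 uM, in duplicate. UGT1A6 mRNA was measured by qRT-PCR, normalized to ACTB, GAPDH, POLR2A, and fitted bidirectionally against DMSO.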

[3] = read-out: X-box binding protein 1 (XBP1), XBP1 (gene 7494); experiment: LTEA_HepaRG_XBP1: Life Technologies and Expression Analysis (LTEA) Assay for X-box binding protein 1 (XBP1) using HepaRG (AID 2283540; active = hit-call score of the fitted dose curve at least 0.9, where 1 is the maximum; inactive = score below 0.9); conditions: mRNA level, 48 h; actives raise or lower the signal
Procedure, shortened: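 Differentiated human HepaRG cells in serum-free induction medium were exposed in duplicate for 48 h to eight half-log concentrations up to 100 uM in 0.5% DMSO. XBP1 mRNA was quantified by qRT-PCR, normalised to ACTB, GAPDH and POLR2A, with bidirectional fitting against DMSO.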

[4] = LTEA_HepaRG_LDH_cytotoxicity: Cytotoxicity Assessment in the Life Technologies and Expression Analysis (LTEA) Assay (AID 2283563)
Procedure, shortened: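 Differentiated human HepaRG cells, plated 48 h beforehand, were switched to serum-free induction medium and exposed for 48 h to eight half-log concentrations (top 100 uM) in 0.5% DMSO. LDH was measured in spent medium; activity was fitted relative to DMSO vehicle.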

[5] = TOX21_p53_BLA_p2_viability: Viability Assessment in the Tox21 HCT-116 p53 Agonism Beta-lactamase Assay, Phase 2 (AID 2283591);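 note: compound exposure lasted 16 h at 37 °C; actives lower the ATP signal meaning cytotoxicity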
Procedure, shortened: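 HCT116 p53-bla cells, 4000/well, dosed after 5 h plating (217-fold dilution of DMSO stocks) and incubated 16 h at 37C. Viability taken as cellular ATP by CellTiter-Glo luminescence after 30 min RT; signal loss marks cytotoxicity.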

[6] = molecular target: Cellular tumor antigen p53 (Homo sapiens) (UniProt P04637); experiment: TOX21_p53_BLA_p2_ratio: Tox21 HCT-116 p53 Agonism Beta-lactamase Assay, Ratio, Phase 2 (AID 2283592)
Procedure, shortened: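 Ratio endpoint: beta-lactamase cleavage of CCF4-AM, blue (460 nm) over green (530 nm). HCT116 reporter line; 16 h treatment, 37C; substrate 2 h RT.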

[7] = TOX21_p53_BLA_p3_viability: Viability Assessment in the Tox21 HCT-116 p53 Agonism Beta-lactamase Assay, Phase 3 (AID 2283593);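 note: cells exposed to compound for 16 h before reading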
Procedure, shortened: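 HCT116 cells, 4000/well, dosed 5 h after plating by pin transfer (217-fold dilution from DMSO stock) and incubated 16 h at 37C, 5% CO2. Viability read as ATP luminescence with CellTiter-Glo after 30 min at room temperature.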

[8] = molecular target: Cellular tumor antigen p53 (Homo sapiens) (UniProt P04637); experiment: TOX21_p53_BLA_p3_ratio: Tox21 HCT-116 p53 Agonism Beta-lactamase Assay, Ratio, Phase 3 (AID 2283596)
Procedure, shortened: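 Cells were seeded at 4000/well, rested 5 h at 37C, then dosed with DMSO compound solutions (217-fold dilution) for 16 h. CCF4-AM substrate was loaded for 2 h at room temperature, and the 460/530 nm emission ratio was fitted for gain of signal versus DMSO.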

[9] = TOX21_p53_BLA_p5_viability: Viability Assessment in the Tox21 HCT-116 p53 Agonism Beta-lactamase Assay, Phase 5 (AID 2283600)
Procedure, shortened: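 Luciferase-coupled ATP quantitation of cells treated for 16 h (37C, 5% CO2) with test chemicals delivered in DMSO via a 217-fold dilution; 4000 cells/well; reagent incubated 30 min at room temperature before luminescence reading.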

[10] = molecular target: Cellular tumor antigen p53 (Homo sapiens) (UniProt P04637); experiment: TOX21_p53_BLA_p4_ratio: Tox21 HCT-116 p53 Agonism Beta-lactamase Assay, Ratio, Phase 4 (AID 2283601)
Procedure, shortened: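 HCT-116 p53 beta-lactamase reporter cells (4000/well) preincubated 5 h, then compound (217-fold dilution of DMSO stock) for 16 h at 37C. CCF4-AM substrate added 2 h at room temperature; 460/530 nm emission ratio fitted upward versus DMSO.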

[11] = Tanguay_ZF_120hpf_YSE_legacy: (Legacy) Oregon State University Tanguay Lab 120 Hour Post-fertilization zebrafish Assay for Yolk Sac Edema (AID 2283634)
Procedure, shortened: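 Tropical 5D wild-type embryos, dechorionated with pronase at 4 hpf, were exposed singly from 6 hpf to 120 hpf under static, sealed, dark conditions at 28C with 0.64% DMSO final. Yolk sac edema was scored present/absent by brightfield microscopy.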

[12] = Tanguay_ZF_120hpf_AXIS_legacy: (Legacy) Oregon State University Tanguay Lab 120 Hour Post-fertilization zebrafish Assay for Body Axis Malformation (AID 2283635)
Procedure, shortened: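 Tropical 5D wild-type zebrafish embryos, dechorionated with pronase at 4 hpf, were placed singly in wells at 6 hpf and exposed statically to test chemical (0.64% DMSO final) at 28C until 120 hpf, then scored by brightfield for body axis defects.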

[13] = Tanguay_ZF_120hpf_EYE_legacy: (Legacy) Oregon State University Tanguay Lab 120 Hour Post-fertilization zebrafish Assay for Eye Malformation (AID 2283636);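 note: binary presence or absence of eye malformation scored by brightfield in 120 hpf larvae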
Procedure, shortened: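 5D wild-type embryos, pronase-dechorionated at 4 hpf; static exposure 6–120 hpf, 28C, dark; DMSO 0.64% final; 5uM trimethyltin chloride positive control. Binary eye-defect scoring at 120 hpf; dead embryos not scored.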

[14] = Tanguay_ZF_120hpf_SNOU_legacy: (Legacy) Oregon State University Tanguay Lab 120 Hour Post-fertilization zebrafish Assay for Snout Malformation (AID 2283637)
Procedure, shortened: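 Binary brightfield scoring of snout malformation at 120 hpf. Dechorionated 5D wild-type embryos, one per well, static exposure from 6 hpf at 28C, sealed and dark; final DMSO 0.64% (vol/vol), DMSO as baseline; 5uM trimethyltin chloride positive control.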

[15] = Tanguay_ZF_120hpf_JAW_legacy: (Legacy) Oregon State University Tanguay Lab 120 Hour Post-fertilization zebrafish Assay for Jaw Malformation (AID 2283638);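 for AC50: active means more embryos with jaw malformation than DMSO controls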
Procedure, shortened: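 Tropical 5D wild-type embryos, dechorionated with pronase at 4 hpf, were placed singly per well at 6 hpf and statically exposed at 28C until 120 hpf (0.64% DMSO final). Jaw malformation scored as present/absent by brightfield microscopy at 120 hpf, analyzed relative to DMSO.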

[16] = Tanguay_ZF_120hpf_MORT_legacy: (Legacy) Oregon State University Tanguay Lab 120 Hour Post-fertilization zebrafish Assay for Mortality (AID 2283633)
Procedure, shortened: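 Dechorionated Tropical 5D wild-type zebrafish embryos, one per well from 6 hpf, were statically exposed at 28C in the dark until 120 hpf (0.64% DMSO final). Mortality was scored as present/absent by brightfield microscopy, fitted positively versus DMSO.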

[17] = Tanguay_ZF_120hpf_OTIC_legacy: (Legacy) Oregon State University Tanguay Lab 120 Hour Post-fertilization zebrafish Assay for Otic Vesicle Malformation (AID 2283639)
Procedure, shortened: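 Binary scoring of otic vesicle defects at 120 hpf in zebrafish (Tropical 5D) held under static exposure at 28C, sealed and shaded, with final DMSO 0.64%. Embryos dying by 24 or 120 hpf excluded; fitted positively against DMSO.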

[18] = TOX21_p53_BLA_p4_viability: Viability Assessment in the Tox21 HCT-116 p53 Agonism Beta-lactamase Assay, Phase 4 (AID 2283597);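 note: hits lower the luminescence signal meaning cytotoxicity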
Procedure, shortened: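 Cytotoxicity was inferred from loss of CellTiter-Glo luminescence. HCT116 cells had been dosed with compounds after 5 h plating, incubated 16 h at 37C and 5% CO2, and exposed to the CCF4-AM substrate for 2 h.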

[19] = molecular target: Cellular tumor antigen p53 (Homo sapiens) (UniProt P04637); experiment: TOX21_p53_BLA_p5_ratio: Tox21 HCT-116 p53 Agonism Beta-lactamase Assay, Ratio, Phase 5 (AID 2283599)
Procedure, shortened: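 HCT-116 p53-bla cells (4000/well) plated 5 h, dosed with compound (217-fold DMSO dilution) for 16 h at 37 C; CCF4-AM substrate 2 h at room temperature. Activity is the 460/530 nm emission ratio (405 nm excitation), fitted in gain-of-signal direction versus DMSO.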

[20] = ATG_XTT_Cytotoxicity: Cytotoxicity Assessment in the Attagene TRANS-FACTORIAL HepG2 Assay (AID 2283584)
Procedure, shortened: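 HepG2 human liver cells, transiently transfected with multiple GAL4-UAS reporter units, were dosed and read at 24 h by XTT as cell number. Loss of signal was fitted relative to DMSO negative control baseline.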

Measured: AC50

Chain of Cellular tumor antigen p53 (Homo sapiens) (P04637 whole entry, looked up): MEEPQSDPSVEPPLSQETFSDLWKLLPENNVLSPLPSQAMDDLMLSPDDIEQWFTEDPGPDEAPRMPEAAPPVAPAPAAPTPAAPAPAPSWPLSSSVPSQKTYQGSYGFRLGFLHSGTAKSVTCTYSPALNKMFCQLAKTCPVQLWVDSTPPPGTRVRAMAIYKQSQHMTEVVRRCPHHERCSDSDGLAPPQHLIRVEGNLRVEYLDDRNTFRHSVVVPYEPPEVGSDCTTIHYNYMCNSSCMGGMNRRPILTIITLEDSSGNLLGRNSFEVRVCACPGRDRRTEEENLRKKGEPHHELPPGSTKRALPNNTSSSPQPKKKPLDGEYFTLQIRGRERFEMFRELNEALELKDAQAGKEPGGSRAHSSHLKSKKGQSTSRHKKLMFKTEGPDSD

CCCc1cc(=O)[nH]c(=S)[nH]1
not listed: [16] | [17] | [18] | [19] | [20]
inactive: all other assays above

CN1CCN(Cc2cc(-c3ccc4[nH]c(=O)oc4c3)co2)[C@@H](c2ccc(F)cc2)C1
active: [14] 25.6 µM | [15] 25.7 µM
not listed: [8] | [9] | [10] | [18] | [19] | [20]
inactive: all other assays above

O=c1c(O)c(-c2ccc(O)c(O)c2)oc2cc(O)cc(O)c12
inactive: [2] | [3] | [4] | [5] | [7] | [18] | [9] | [16] | [11] | [12] | [14] | [15] | [17]
active: [1] 0.322 µM | [6] 20.2 µM [middle of 4 runs] | [18] 34.7 µM | [19] 44.4 µM [middle of 4 runs] | [10] 22.8 µM [middle of 4 runs]

Cc1c(C(=O)O)c(O)cc2c1C(=O)c1c(O)c([C@@H]3O[C@H](CO)[C@@H](O)[C@H](O)[C@H]3O)c(O)c(O)c1C2=O
not listed: [4] | [17] | [18] | [19]
inactive: all other assays above

COc1cccc2c1C(=O)c1c(O)c3c(c(O)c1C2=O)C[C@@](O)(C(=O)CO)C[C@@H]3O[C@H]1C[C@H](N)[C@H](O)[C@H](C)O1
inactive: [20] | [5] | [7]
active: [6] 98.2 nM and 390 nM | [8] 0.401 µM | [10] 211 nM and 437 nM

Cc1cccc(Nc2cc(Cl)nc(SCC(=O)O)n2)c1C
active: [1] 50 µM
not listed: [5] | [7] | [9] | [12] | [18] | [20]
inactive: all other assays above

COCCOC[C@H](CC1(C(=O)NC2CCC(C(=O)O)CC2)CCCC1)C(=O)Oc1ccc2c(c1)CCC2 (stereo not given in full)
not listed: [9] | [18] | [20]
inactive: all other assays above
